# In PubChem BioAssay AID588443 (Southern Research Specialized Biocontainment Screening …, 2011):
# Measured potencies and affinities stand elsewhere. Inconclusive results are not listed. Values without a mark were called inactive. No rule for the calls is given here.
# Assay: THP-1 cell cytotoxicity, cytotoxicity control, set 5 (AID 588443)
# Settings: THP-1 cell viability, cytotoxicity CC50; series mostly up to 100 µM; viability: at the top concentration
row,Structure (SMILES),viability [%]
1,COc1ccc(N2CCN(C(=O)c3ccc(CNc4c(N5CCOCC5)c(=O)c4=O)cc3)CC2)cc1,86.9
2,CCOC(=O)CSc1ncnc2c1cnn2-c1ccccc1,94
3,COC(=O)CSc1ncnc2c1cnn2-c1ccc(C)cc1C,104
4,CCOC(=O)CSc1ncnc2c1cnn2-c1ccc(C)cc1C,100
